As usually defined, the AC50 is the concentration giving half of the maximal activity seen.

Structures are written as SMILES. Calls of active or inactive are those of the source. Rule for the calls: active = hit-call score of the fitted dose curve at least 0.9, where 1 is the maximum; inactive = score below 0.9.

The source of these data is PubChem BioAssay (EPA / NIEHS).

The nature of test [1]: ATG_GLI_CIS: Attagene CIS-FACTORIAL HepG2 Assay for human Zinc Finger Protein GLI1 (AID 2282945). As to conditions: HepG2, Attagene cis-factorial reporter mRNA, GLI element; actives raise or lower the signal. The procedure, abridged: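 HepG2 cells transiently transfected with cis-promoter multiplexed reporter units report endogenous transcription factor activity. After 24 h chemical exposure, reporter mRNA was quantified by RT-PCR, 6-FAM labelling, HpaI digestion and capillary electrophoresis, with bidirectional fitting against DMSO.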

Test [2] deals with Bile acid receptor (Homo sapiens) (UniProt Q96RI1). Kind of test: ATG_IR1_CIS: Attagene CIS-FACTORIAL HepG2 Assay for human Nuclear Receptor Subfamily 1 Group H Member 4 (NR1H4), IR1 submotif (AID 2282946). As to conditions: IR1 reporter transcription, actives raise or lower the signal. The essentials:
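Readout: reporter transcript levels by RT-PCR with fluorescent capillary electrophoresis, from HepG2 cells transiently transfected with multiplexed cis-regulated reporters and dosed 24 h. Gain- or loss-of-signal fitted versus DMSO negative control.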

The nature of test [3]: ATG_GRE_CIS: Attagene CIS-FACTORIAL HepG2 Assay for human Glucocorticoid Response Elements (GRE) (AID 2282947). The conditions noted are these: HepG2 GRE cis-reporter, Attagene multiplex mRNA; actives raise or lower the signal. The procedure, abridged:
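HepG2, transient cis-reporter transfection, 24 h. Reporter mRNA: RT-PCR then CE, fluorescence. Fit both directions vs DMSO.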

Test [4] in a line: ATG_ISRE_CIS: Attagene CIS-FACTORIAL HepG2 Assay for human Interferon Regulatory Factor 1 (IRF1) binding to an Interferon-Stimulated Response Element (ISRE) (AID 2282948). As to conditions: HepG2 ISRE cis-reporter (Attagene), mRNA transcription readout; actives raise or lower the signal. The procedure, abridged: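 Uses HepG2 liver cells transfected with cis-regulated reporters and measures mRNA 24 h post-dosing through RT-PCR, primer-extension labelling and capillary electrophoresis, with DMSO as negative control.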

The nature of test [5]: ATG_M_32_CIS: Attagene CIS-FACTORIAL HepG2 Assay for M32 Transcription Factor (Internal Marker) (AID 2282949).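 Note: background control marker of the multiplexed CIS panel rather than a real target.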 The conditions noted are these: HepG2 Attagene cis-factorial M32 reporter, mRNA; actives raise or lower the signal. The essentials: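 Using DMSO as baseline, bidirectional curve fits were applied to reporter mRNA signals. These came from transiently transfected HepG2 cells exposed for 24 h, with RNA analysed by RT-PCR, FAM primer extension, HpaI digestion and CE.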

Test [6] in a line: ATG_M_06_CIS: Attagene CIS-FACTORIAL HepG2 Assay for M06 Transcription Factor (Internal Marker) (AID 2282950). The conditions noted are these: HepG2 Attagene CIS-FACTORIAL M06 internal marker reporter; actives raise or lower the signal. The essentials: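 HepG2 cells transiently transfected with cis-regulated multiple reporter transcription units were exposed to chemical for 24 h; reporter mRNA was quantified by RT-PCR, 6-FAM primer labelling, HpaI digestion and capillary electrophoresis, fitted bidirectionally against DMSO.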

For test [7], the target named is Hypoxia-inducible factor 1-alpha (Homo sapiens) (UniProt Q16665). Kind of test: ATG_HIF1a_CIS: Attagene CIS-FACTORIAL HepG2 Assay for human Hypoxia Inducible Factor 1 (HIF1A) (AID 2282951). As to conditions: HepG2 Attagene cis-factorial HIF1a reporter transcription; actives raise or lower the signal. The procedure, abridged:
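In this multiplexed cell assay, HepG2 cells bearing transfected cis reporters are dosed for 24 h and reporter mRNA is read by RT-PCR plus capillary electrophoresis; signal increases and decreases are both scored against DMSO.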

The target in test [8] is Hepatocyte nuclear factor 6 (Homo sapiens) (UniProt Q9UBC0). Kind of test: ATG_HNF6_CIS: Attagene CIS-FACTORIAL HepG2 Assay for human Hepatocyte Nuclear Factor 6 (HNF6) (AID 2282952). As to conditions: HepG2 Attagene cis-factorial HNF6 reporter transcription; actives raise or lower the signal. The essentials: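 Readout: fluorescent reporter-transcript fragments resolved by capillary electrophoresis after RT-PCR, reflecting endogenous factor activity in transfected HepG2. Exposure 24 h. Gain or loss of signal fitted bidirectionally against DMSO.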
Hepatocyte nuclear factor 6 (Homo sapiens), sequence (Q9UBC0 whole entry, looked up, the tested form may be a part): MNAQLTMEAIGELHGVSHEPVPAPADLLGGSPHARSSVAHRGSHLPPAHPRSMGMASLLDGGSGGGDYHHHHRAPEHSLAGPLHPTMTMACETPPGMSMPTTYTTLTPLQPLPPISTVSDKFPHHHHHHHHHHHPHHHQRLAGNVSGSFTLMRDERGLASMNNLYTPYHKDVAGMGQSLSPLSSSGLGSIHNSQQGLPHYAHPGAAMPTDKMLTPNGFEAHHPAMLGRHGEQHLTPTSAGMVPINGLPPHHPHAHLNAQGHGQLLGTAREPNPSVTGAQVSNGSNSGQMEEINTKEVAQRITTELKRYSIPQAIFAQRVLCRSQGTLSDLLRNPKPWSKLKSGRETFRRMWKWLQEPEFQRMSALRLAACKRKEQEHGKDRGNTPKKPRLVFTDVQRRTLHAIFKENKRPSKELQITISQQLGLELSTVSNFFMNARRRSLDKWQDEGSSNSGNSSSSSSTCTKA

Test [9] addresses Heat shock factor protein 1 (Homo sapiens) (UniProt Q00613). Briefly: ATG_HSE_CIS: Attagene CIS-FACTORIAL HepG2 Assay for human Heat Shock Transcription Factor 1 (HSE) (AID 2282953). The conditions noted are these: HepG2 HSE cis-reporter, Attagene RNA transcription; actives raise or lower the signal. The procedure, abridged: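 HepG2 cells transiently transfected with multiple reporter transcription units under cis-regulatory promoter control, measuring endogenous transcription factor activity. After 24 h chemical exposure, reporter mRNA quantified by RT-PCR, fluorescent labelling, HpaI digestion and capillary electrophoresis; bidirectional fit versus DMSO.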

A short description of test [10]: ATG_MRE_CIS: Attagene CIS-FACTORIAL HepG2 Assay for human Metal Responsive Element (MRE) (AID 2282954). As to conditions: HepG2 MRE cis-reporter transcription, Attagene multiplex; actives raise or lower the signal. The procedure, abridged: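 Readout: capillary electrophoresis of 6-FAM-labelled, HpaI-digested RT-PCR reporter products. System: HepG2 cells carrying transient multiplexed cis reporters, dosed 24 h. Analysis: bidirectional fit, DMSO baseline.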

Test [11] has as its target Paired box protein Pax-6 (Homo sapiens) (UniProt P26367). Kind of test: ATG_Pax6_CIS: Attagene CIS-FACTORIAL HepG2 Assay for human Paired Box 6 (PAX6) (AID 2282956). As to conditions: HepG2 CIS-FACTORIAL PAX6 reporter transcription, RNA readout; actives raise or lower the signal. The essentials: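 DMSO-referenced bidirectional fits of reporter mRNA fluorescence; HepG2 with transient cis-promoter MRTUs, 24 h post-dose, RT-PCR plus capillary electrophoresis detection.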

A short description of test [12]: ATG_PXRE_CIS: Attagene CIS-FACTORIAL HepG2 Assay for human Pregnane X Receptor Element (PXRE) (AID 2282957). The conditions noted are these: HepG2 Attagene CIS-FACTORIAL PXRE reporter, mRNA; actives raise or lower the signal. The essentials: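 Read-out: fluorescence of reporter-specific RT-PCR products resolved by capillary electrophoresis, fitted bidirectionally relative to DMSO. Human HepG2 liver cells carried transfected cis-promoter reporter units and were exposed to chemicals for 24 h.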

A short description of test [13]: ATG_RORE_CIS: Attagene CIS-FACTORIAL HepG2 Assay for human RAR-related Orphan Receptor Element (RORE) (AID 2282959). As to conditions: HepG2 Attagene cis-factorial RORE reporter, mRNA; actives raise or lower the signal. The essentials:
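Fluorescence intensity of reporter-specific cDNA fragments, separated by capillary electrophoresis, gives the signal. Source: HepG2 liver cells transiently transfected with cis-element reporters and exposed 24 h; DMSO-normalized bidirectional fit.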

Test [14] in a line: ATG_Sox_CIS: Attagene CIS-FACTORIAL HepG2 Assay for human SRY-box transcription factor (SOX) (AID 2282960). The conditions noted are these: HepG2 Attagene cis-factorial SOX reporter, mRNA; actives raise or lower the signal. The essentials: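 After 24 h of chemical treatment, transfected HepG2 reporter cells are lysed for total RNA. Transcript levels come from RT-PCR with labelled primer extension and capillary electrophoresis, analysed bidirectionally versus DMSO.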

Test [15] addresses Transcription factor Sp1 (Homo sapiens) (UniProt P08047). Kind of test: ATG_Sp1_CIS: Attagene CIS-FACTORIAL HepG2 Assay for human Specificity Protein 1 (Sp1) (AID 2282961). The conditions noted are these: HepG2 Sp1 cis-reporter transcription, actives raise or lower the signal. The essentials: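 Sp1-driven reporter mRNA, read as capillary electrophoresis fluorescence after RT-PCR, in transiently transfected HepG2 cells dosed for 24 h; signal change in either direction relative to DMSO.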

Test [16] in a line: ATG_SREBP_CIS: Attagene CIS-FACTORIAL HepG2 Assay for human Sterol Regulatory Element Binding (SREBP) (AID 2282962). The conditions noted are these: HepG2 Attagene cis-factorial SREBP reporter, mRNA; actives raise or lower the signal. The procedure, abridged:
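In this cis-format assay, HepG2 liver cells express reporters controlled by promoter elements responsive to native transcription factors. Exposure lasts 24 h; reporter mRNA fluorescence from capillary electrophoresis gives the signal, fitted bidirectionally against DMSO.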

Test [17] can be described thus: ATG_TA_CIS: Attagene CIS-FACTORIAL HepG2 Assay for human TA Basal Promoter (AID 2282964). As to conditions: HepG2 Attagene CIS-factorial TA basal promoter reporter; actives raise or lower the signal. The procedure, abridged: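 HepG2 cells transiently transfected with multiplexed cis-promoter reporter units, dosed 24 h. Reporter mRNA measured by RT-PCR, 6-FAM labelling, HpaI digestion and capillary electrophoresis; bidirectional fit versus DMSO baseline, serving as background control.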

The nature of test [18]: ATG_PPRE_CIS: Attagene CIS-FACTORIAL HepG2 Assay for human Peroxisome Proliferator-activated Response Element (PPRE) (AID 2282958). As to conditions: HepG2 PPRE cis-element reporter, Attagene transcription factor profiling; actives raise or lower the signal. The essentials:
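Multiplexed reporter transcription units under cis-regulatory promoters were transfected into HepG2 cells to capture endogenous factor activity. A 24 h incubation preceded RNA isolation and fluorescent RT-PCR fragment analysis.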

Test [19] addresses Signal transducer and activator of transcription 3 (Homo sapiens) (UniProt P40763). Briefly: ATG_STAT3_CIS: Attagene CIS-FACTORIAL HepG2 Assay for human Signal Transducer and Activator of Transcription 3 (STAT3) (AID 2282963). The conditions noted are these: HepG2, Attagene cis-factorial STAT3 reporter transcription; actives raise or lower the signal. The procedure, abridged:
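Uses human liver HepG2 transiently carrying cis-regulated reporter transcription units. Following 24 h dosing, reporter mRNA induction was detected by RT-PCR and capillary electrophoresis, analysed bidirectionally versus DMSO.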

Test [20] is described as follows: ATG_PBREM_CIS: Attagene CIS-FACTORIAL HepG2 Assay for human Phenobarbital-responsive Enhancer Module (PBREM) (AID 2282955). The conditions noted are these: HepG2 PBREM cis-reporter, Attagene multiplexed transcription; actives raise or lower the signal. The essentials: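 After a 24 h incubation with test chemical, transfected HepG2 cells yield total RNA; reporter-specific RT-PCR products are fluorescently labelled, HpaI-digested and resolved by capillary electrophoresis against ROX size standards.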

Hypoxia-inducible factor 1-alpha (Homo sapiens), sequence (Q16665 whole entry, looked up): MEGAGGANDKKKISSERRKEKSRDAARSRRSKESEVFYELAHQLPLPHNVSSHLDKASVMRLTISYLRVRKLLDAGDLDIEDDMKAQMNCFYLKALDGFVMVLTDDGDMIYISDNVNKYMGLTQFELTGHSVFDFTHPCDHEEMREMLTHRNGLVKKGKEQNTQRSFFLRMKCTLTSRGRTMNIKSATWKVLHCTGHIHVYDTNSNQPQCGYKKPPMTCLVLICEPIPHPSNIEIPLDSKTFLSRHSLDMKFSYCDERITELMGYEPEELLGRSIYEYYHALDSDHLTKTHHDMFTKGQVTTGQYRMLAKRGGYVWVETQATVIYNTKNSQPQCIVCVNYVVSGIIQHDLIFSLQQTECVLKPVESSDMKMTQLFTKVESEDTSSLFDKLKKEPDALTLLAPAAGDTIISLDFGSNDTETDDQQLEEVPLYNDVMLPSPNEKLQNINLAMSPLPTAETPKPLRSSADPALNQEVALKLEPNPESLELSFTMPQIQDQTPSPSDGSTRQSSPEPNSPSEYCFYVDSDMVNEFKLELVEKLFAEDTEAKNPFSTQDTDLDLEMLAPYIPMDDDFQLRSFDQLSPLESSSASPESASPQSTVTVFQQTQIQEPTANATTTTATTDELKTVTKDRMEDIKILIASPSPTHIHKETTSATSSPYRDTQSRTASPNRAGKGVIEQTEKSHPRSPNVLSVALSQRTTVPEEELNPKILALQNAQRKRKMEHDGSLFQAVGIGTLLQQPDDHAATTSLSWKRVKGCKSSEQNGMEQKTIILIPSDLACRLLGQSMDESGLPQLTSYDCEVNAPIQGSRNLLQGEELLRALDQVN
Bile acid receptor (Homo sapiens), sequence (Q96RI1 whole entry, looked up): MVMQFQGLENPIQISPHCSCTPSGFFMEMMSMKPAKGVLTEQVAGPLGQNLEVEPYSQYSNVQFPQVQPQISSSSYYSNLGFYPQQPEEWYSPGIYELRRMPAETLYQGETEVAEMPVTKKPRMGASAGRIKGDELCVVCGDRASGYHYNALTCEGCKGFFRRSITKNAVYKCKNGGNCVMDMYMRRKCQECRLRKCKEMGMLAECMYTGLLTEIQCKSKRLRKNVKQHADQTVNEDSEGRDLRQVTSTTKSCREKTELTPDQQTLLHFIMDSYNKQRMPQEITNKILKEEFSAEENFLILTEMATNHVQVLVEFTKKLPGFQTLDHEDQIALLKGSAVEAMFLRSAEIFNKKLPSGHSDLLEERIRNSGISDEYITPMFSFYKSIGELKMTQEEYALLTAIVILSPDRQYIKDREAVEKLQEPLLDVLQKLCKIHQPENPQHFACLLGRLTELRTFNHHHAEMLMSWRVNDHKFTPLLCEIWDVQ
Paired box protein Pax-6 (Homo sapiens), sequence (P26367 whole entry, looked up): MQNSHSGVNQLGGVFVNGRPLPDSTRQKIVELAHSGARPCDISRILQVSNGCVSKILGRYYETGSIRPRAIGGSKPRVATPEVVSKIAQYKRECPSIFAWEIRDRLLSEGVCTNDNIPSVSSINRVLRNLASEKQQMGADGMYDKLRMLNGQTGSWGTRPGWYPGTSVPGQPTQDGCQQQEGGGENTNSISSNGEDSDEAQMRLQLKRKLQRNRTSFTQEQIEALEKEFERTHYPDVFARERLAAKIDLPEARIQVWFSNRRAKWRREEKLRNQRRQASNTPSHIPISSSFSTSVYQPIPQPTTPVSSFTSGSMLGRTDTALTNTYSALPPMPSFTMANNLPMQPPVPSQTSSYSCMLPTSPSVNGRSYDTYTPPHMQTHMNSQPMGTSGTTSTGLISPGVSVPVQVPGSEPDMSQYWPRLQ
Signal transducer and activator of transcription 3 (Homo sapiens), sequence (P40763 whole entry, looked up): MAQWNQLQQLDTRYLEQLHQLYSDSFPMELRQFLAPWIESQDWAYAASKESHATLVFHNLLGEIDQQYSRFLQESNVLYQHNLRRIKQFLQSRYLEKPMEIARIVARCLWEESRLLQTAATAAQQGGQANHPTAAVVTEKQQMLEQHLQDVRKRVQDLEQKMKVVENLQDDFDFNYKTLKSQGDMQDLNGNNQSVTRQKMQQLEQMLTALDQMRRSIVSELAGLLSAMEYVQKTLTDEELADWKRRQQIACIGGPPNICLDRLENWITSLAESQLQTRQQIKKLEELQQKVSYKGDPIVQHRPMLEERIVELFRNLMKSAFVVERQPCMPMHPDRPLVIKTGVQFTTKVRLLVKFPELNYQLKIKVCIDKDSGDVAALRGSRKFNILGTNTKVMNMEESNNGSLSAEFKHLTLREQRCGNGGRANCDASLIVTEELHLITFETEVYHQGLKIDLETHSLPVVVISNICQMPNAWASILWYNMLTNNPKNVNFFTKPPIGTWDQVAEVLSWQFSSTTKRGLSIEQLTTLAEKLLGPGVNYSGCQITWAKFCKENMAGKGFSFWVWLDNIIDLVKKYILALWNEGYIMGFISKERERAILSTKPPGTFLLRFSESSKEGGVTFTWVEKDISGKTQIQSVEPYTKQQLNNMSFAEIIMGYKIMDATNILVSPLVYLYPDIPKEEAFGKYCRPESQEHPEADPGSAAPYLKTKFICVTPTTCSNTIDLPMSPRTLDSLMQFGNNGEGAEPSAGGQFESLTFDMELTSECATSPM
Heat shock factor protein 1 (Homo sapiens), sequence (Q00613 whole entry, looked up): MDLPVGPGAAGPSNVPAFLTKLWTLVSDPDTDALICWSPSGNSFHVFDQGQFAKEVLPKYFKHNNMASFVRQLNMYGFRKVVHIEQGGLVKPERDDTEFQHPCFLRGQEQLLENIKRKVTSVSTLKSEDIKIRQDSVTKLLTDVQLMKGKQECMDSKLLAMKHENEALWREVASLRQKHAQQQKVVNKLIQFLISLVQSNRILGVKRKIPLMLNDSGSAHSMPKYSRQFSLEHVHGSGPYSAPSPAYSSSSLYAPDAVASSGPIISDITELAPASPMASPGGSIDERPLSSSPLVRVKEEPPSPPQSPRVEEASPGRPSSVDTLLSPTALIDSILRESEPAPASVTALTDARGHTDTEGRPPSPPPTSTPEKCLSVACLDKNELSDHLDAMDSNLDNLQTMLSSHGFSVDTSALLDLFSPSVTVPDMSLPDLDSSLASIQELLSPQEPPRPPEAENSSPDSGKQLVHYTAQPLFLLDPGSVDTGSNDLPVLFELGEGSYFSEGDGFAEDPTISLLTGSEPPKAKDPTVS
Transcription factor Sp1 (Homo sapiens), sequence (P08047 whole entry, looked up): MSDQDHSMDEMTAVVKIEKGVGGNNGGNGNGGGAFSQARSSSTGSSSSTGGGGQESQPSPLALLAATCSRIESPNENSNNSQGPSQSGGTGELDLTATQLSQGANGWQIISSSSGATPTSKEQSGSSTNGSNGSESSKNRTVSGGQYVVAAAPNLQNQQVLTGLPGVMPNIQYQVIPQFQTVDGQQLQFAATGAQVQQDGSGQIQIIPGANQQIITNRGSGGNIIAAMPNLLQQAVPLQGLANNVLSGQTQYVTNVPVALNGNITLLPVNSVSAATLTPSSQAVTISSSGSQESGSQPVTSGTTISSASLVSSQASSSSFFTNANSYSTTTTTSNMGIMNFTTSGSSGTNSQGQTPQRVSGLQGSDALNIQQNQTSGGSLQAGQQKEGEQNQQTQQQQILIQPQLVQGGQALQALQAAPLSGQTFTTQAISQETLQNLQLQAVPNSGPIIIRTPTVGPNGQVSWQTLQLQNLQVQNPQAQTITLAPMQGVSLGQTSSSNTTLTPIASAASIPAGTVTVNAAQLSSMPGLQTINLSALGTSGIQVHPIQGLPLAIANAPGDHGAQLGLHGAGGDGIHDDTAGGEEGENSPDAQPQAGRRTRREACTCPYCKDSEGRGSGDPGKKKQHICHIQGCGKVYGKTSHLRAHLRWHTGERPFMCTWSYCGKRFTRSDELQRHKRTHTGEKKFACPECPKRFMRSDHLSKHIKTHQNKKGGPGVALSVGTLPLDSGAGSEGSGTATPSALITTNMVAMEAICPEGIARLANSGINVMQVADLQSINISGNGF

Take `c1ccc(Cc2ccccc2)cc1`: the call in test [1], in test [2], in test [3], in test [4], in test [5] and in [6] was inactive. In addition, the outcome in test [7], in test [8], in test [9], in test [10], in [11] and in [12] was inactive. Further, the compound was classed as inactive in test [13], in test [14], in [15], in test [16] and in test [17].

Take `CC(C)(O)CCc1ccccc1`: the compound was classed as inactive in [1], in test [2], in [3], in [4], in test [5] and in [6]. For the same compound, the compound was called inactive in [7], in [8], in test [9], in test [10], in test [11] and in test [12]. Also, the compound was called inactive in test [18], in test [13], in test [14], in test [15], in test [16] and in [19]. Moreover, in test [17], the result was inactive.

On to `O=S1(=O)CC(Cl)(Cl)C(Cl)(Cl)C1`, for which the result in test [1], in test [3], in [5], in test [6], in test [7] and in test [8] was inactive. Moreover, the result in test [9], in test [12], in test [18], in [13], in test [14] and in test [15] was inactive. The call in [16], in test [19] and in [17] was inactive. For the same compound, the half-maximal activity concentration (AC50) is 5.49 µM (active) in test [2], 1.37 µM (active) in test [4], 6.29 µM (active) in test [10] and 5.97 µM (active) in [11].

As to `CC(C)OB(OC(C)C)OC(C)C`, the result in test [1], in test [2], in [3], in test [4], in test [5] and in test [6] was inactive. The outcome in [7], in test [8], in test [9], in [10], in test [20] and in [11] was inactive. The compound was called inactive in [12], in test [13], in [14], in test [15], in test [16] and in [19]. Moreover, the outcome in [17] was inactive.

Turning to `C=C1CC[C@H]2O[C@]2(C)CC[C@@H]2[C@@H]1CC2(C)C`, the result in test [1], in test [2], in test [3], in [4], in [5] and in [6] was inactive. Besides, the compound was classed as inactive in test [7], in test [8], in test [9], in test [10], in test [20] and in [11]. In addition, the compound was classed as inactive in [12], in test [18], in test [13], in test [14], in test [15] and in [19]. Moreover, in test [17], the result was inactive.

For the compound `C=CCOCC(O)CO` (stereo unspecified), the result in [1], in test [2], in test [3], in test [4], in test [5] and in test [6] was inactive. The outcome in test [7], in test [8], in test [9], in test [10], in [20] and in test [11] was inactive. The call in [12], in test [13], in test [14], in [15], in test [16] and in [17] was inactive.

Take `CCC(C)(CCCC(C)C)OC(C)=O` (stereo unspecified): the outcome in test [1], in test [2], in [3], in test [4], in [5] and in [6] was inactive. The compound was classed as inactive in test [7], in test [8], in [9], in test [10], in test [20] and in test [11]. Also, the compound was classed as inactive in [12], in test [18], in [13], in test [14], in test [15] and in test [16]. Also, the outcome in test [19] and in test [17] was inactive.
